Assay [1] in a line: NCI Yeast Anticancer Drug Screen. Data for the rad50 strain (AID 155).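 Further: 0% = growth of vehicle-only cultures of the same strain.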 As to conditions: S. cerevisiae rad50 strain growth inhibition, stronger effect = higher value. The gist of the method:
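Growth of the mutant yeast was measured after compound exposure and referenced to vehicle-treated cultures.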

Assay [2] can be described thus: NCI Yeast Anticancer Drug Screen. Data for the mec2-1 strain (AID 157). Conditions: S. cerevisiae mec2-1 strain, stronger effect = higher value. In a few lines: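 mec2-1 yeast strain, carrying an alteration in DNA damage repair or cell cycle control, was exposed to compounds; growth inhibition was measured relative to vehicle-treated controls.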
Assay [3] is described as follows: NCI Yeast Anticancer Drug Screen. Data for the sgs1 mgt1 strain (AID 161).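 Further: 0% = growth of cultures given vehicle only.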 Conditions: S. cerevisiae sgs1 mgt1 strain, stronger effect = higher value. In a few lines: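 Percent growth inhibition was derived by comparing compound-exposed mutant yeast with vehicle-exposed cultures. The strain carries alterations in DNA damage repair.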
The nature of assay [4]: NCI Yeast Anticancer Drug Screen. Data for the cln2 rad14 strain (AID 165).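 Further: 0% = growth equal to vehicle treated cultures.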 As to conditions: S. cerevisiae cln2 rad14 strain, stronger effect = higher value. The gist of the method: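 Yeast carrying cln2 and rad14 alterations (cell cycle control and DNA damage repair) were exposed to compounds. Growth inhibition was measured against vehicle-treated controls.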
Assay [5] in a line: NCI Yeast Anticancer Drug Screen. Data for the bub3 strain (AID 167). As to conditions: S. cerevisiae bub3 mutant strain, stronger effect = higher value. In a few lines:
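Whole-cell yeast assay. The mutant strain was incubated with compounds, and growth inhibition was determined by comparison with vehicle-treated cells.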

Assay [6] is described as follows: NCI Yeast Anticancer Drug Screen. Data for the mlh1 rad18 strain (AID 175). As to conditions: S. cerevisiae mlh1 rad18 strain growth inhibition, stronger effect = higher value. The gist of the method:
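Growth inhibition of the yeast strain was measured after compound exposure and expressed relative to vehicle-treated controls. The strain carries defined defects in DNA damage repair.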

Where [7] appears, read: at 5.0 µM (retest, dose inferred, filed as 0.5).
The mark [8] stands for this setting: at 50.0 µM (retest, dose inferred, filed as 5.0).

The structures appear in SMILES notation. Compounds without any hit were thinned out: in the full panel of roughly 79,000, 15% have a hit. Unmarked numbers belong to inactive results. Activity calls are given as the source filed them. No stated cut-off is given here; in the data, active means growth inhibition above about 70%; inactive means the rest.

Take `Oc1c(O)c(Br)c(Br)c(Br)c1Br`: the growth inhibition is 97% (active) in assay [1] (setting [7]); 98% (active) in assay [1] (setting [8]); 91.2% (active) in assay [1] (at 50.0 µM); 99% (active) in assay [2] (setting [7]); 99% (active) in assay [2] (setting [8]); 93.5% (active) in assay [2] (at 50.0 µM). Further, the growth inhibition in assay [3] (setting [7]) is 99% (active); in assay [3] (setting [8]) it was 99% (active); in assay [3] (at 50.0 µM) it was 93.5% (active); in assay [4] (setting [7]) it was 98% (active); in assay [4] (setting [8]), 99% (active); in assay [4] (at 50.0 µM), 93% (active). The growth inhibition in assay [5] (setting [7]) is 98% (active); in assay [5] (setting [8]), 98% (active); in assay [5] (at 50.0 µM), 91.8% (active); in assay [6] (setting [7]), 98% (active); in assay [6] (setting [8]) it was 99% (active); in assay [6] (at 50.0 µM), 91.8% (active).

With `Cc1cc(C(C)(C)c2ccc(O)c(C)c2)ccc1O`, the growth inhibition is -2% in assay [1] (setting [7]); 98% (active) in assay [1] (setting [8]); 99.3% (active) in assay [1] (at 50.0 µM); -4% in assay [2] (setting [7]); 99% (active) in assay [2] (setting [8]); 99.4% (active) in assay [2] (at 50.0 µM). The growth inhibition in assay [3] (setting [7]) was -6%; in assay [3] (setting [8]), 98% (active); in assay [3] (at 50.0 µM) it was 99.5% (active); in assay [4] (setting [7]) it was 1%; in assay [4] (setting [8]), 98% (active); in assay [4] (at 50.0 µM) it was 97.6% (active). The growth inhibition in assay [5] (setting [7]) was -1%; in assay [5] (setting [8]), 99% (active); in assay [5] (at 50.0 µM), 99.2% (active); in assay [6] (setting [7]), 0%; in assay [6] (setting [8]) it was 99% (active); in assay [6] (at 50.0 µM), 99.3% (active).

Consider `O=C(CBr)Nc1ccccc1`, for which the growth inhibition is 40% in assay [1] (setting [7]); 99% (active) in assay [1] (setting [8]); 97% (active) in assay [1] (at 50.0 µM); 22% in assay [2] (setting [7]); 99% (active) in assay [2] (setting [8]); 98.9% (active) in assay [2] (at 50.0 µM). Moreover, the growth inhibition was 36% in assay [3] (setting [7]); 99% (active) in assay [3] (setting [8]); 98.4% (active) in assay [3] (at 50.0 µM); 25% in assay [4] (setting [7]); 99% (active) in assay [4] (setting [8]); 97.3% (active) in assay [4] (at 50.0 µM). The growth inhibition was 74% (active) in assay [5] (setting [7]); 99% (active) in assay [5] (setting [8]); 97.1% (active) in assay [5] (at 50.0 µM); 48% in assay [6] (setting [7]); 100% (active) in assay [6] (setting [8]); 97.8% (active) in assay [6] (at 50.0 µM).

Turning to `COC(C)(C)[CH]([Hg][Cl])n1ccccc1=O` (stereo not drawn), the growth inhibition in assay [1] (setting [7]) is 99% (active); in assay [1] (setting [8]) it was 99% (active); in assay [1] (at 50.0 µM), 99.3% (active); in assay [2] (setting [7]), 99% (active); in assay [2] (setting [8]), 100% (active); in assay [2] (at 50.0 µM) it was 99.4% (active). In addition, the growth inhibition was 99% (active) in assay [3] (setting [7]); 99% (active) in assay [3] (setting [8]); 99.3% (active) in assay [3] (at 50.0 µM); 98% (active) in assay [4] (setting [7]); 99% (active) in assay [4] (setting [8]); 99.2% (active) in assay [4] (at 50.0 µM). Also, the growth inhibition in assay [5] (setting [7]) is 99% (active); in assay [5] (setting [8]) it was 99% (active); in assay [5] (at 50.0 µM), 99.1% (active).

For the compound `CCOP(=O)(N=Nc1cccnc1)OCC`, the growth inhibition in assay [1] (setting [7]) was -2%; in assay [1] (setting [8]) it was -17%; in assay [1] (at 50.0 µM), 14%; in assay [2] (setting [7]) it was 2%; in assay [2] (setting [8]), -10%; in assay [2] (at 50.0 µM) it was 6.35%. Besides, the growth inhibition in assay [3] (setting [7]) is -1%; in assay [3] (setting [8]), -11%; in assay [3] (at 50.0 µM), 5.05%; in assay [4] (setting [7]) it was 1%; in assay [4] (setting [8]), -17%; in assay [4] (at 50.0 µM), 59.8%. Further, the growth inhibition in assay [5] (setting [7]) is 1%; in assay [5] (setting [8]), -3%; in assay [5] (at 50.0 µM), 20.1%; in assay [6] (setting [7]), 2%; in assay [6] (setting [8]), -17%; in assay [6] (at 50.0 µM), 39.1%.

On to `COc1cc(OC)c(/C=C(\C)[N+](=O)[O-])cc1Br`, for which the growth inhibition in assay [1] (setting [7]) was 1%; in assay [1] (setting [8]), 1%; in assay [1] (at 50.0 µM) it was 96.5% (active); in assay [2] (setting [7]) it was 3%; in assay [2] (setting [8]), 3%; in assay [2] (at 50.0 µM), 84.9% (active). The growth inhibition was 2% in assay [3] (setting [7]); -16% in assay [3] (setting [8]); 88% (active) in assay [3] (at 50.0 µM); 3% in assay [4] (setting [7]); 0% in assay [4] (setting [8]); 66.2% in assay [4] (at 50.0 µM). Further, the growth inhibition in assay [5] (setting [7]) was -1%; in assay [5] (setting [8]), 0%; in assay [5] (at 50.0 µM), 92.2% (active); in assay [6] (setting [7]), 2%; in assay [6] (setting [8]), 1%; in assay [6] (at 50.0 µM) it was 98.7% (active).

On to `CCOC(=O)C1=C(C)/C(=C/c2[n-]c(C)c(C(=O)OCC)c2C)N=C1C.CCOC(=O)C1=C(C)/C(=C/c2[n-]c(C)c(C(=O)OCC)c2C)N=C1C.[Zn+2]`, for which the growth inhibition is 4% in assay [1] (setting [7]); 55% in assay [1] (setting [8]); 99% (active) in assay [1] (at 50.0 µM); 2% in assay [2] (setting [7]); 47% in assay [2] (setting [8]); 99.3% (active) in assay [2] (at 50.0 µM). For the same compound, the growth inhibition is 2% in assay [3] (setting [7]); 34% in assay [3] (setting [8]); 98.8% (active) in assay [3] (at 50.0 µM); 7% in assay [4] (setting [7]); 6% in assay [4] (setting [8]); 98.2% (active) in assay [4] (at 50.0 µM). The figures for the growth inhibition in assay [5] (setting [7]), in assay [5] (setting [8]) and in assay [5] (at 50.0 µM) were 4%, 55% and 99.4% (active), respectively.

Turning to `[Cl][Hg][c]1ccc2ccccc2c1`, the growth inhibition in assay [1] (setting [7]) was 99% (active); in assay [1] (setting [8]), 98% (active); in assay [1] (at 50.0 µM) it was 85.8% (active); in assay [2] (setting [7]), 100% (active); in assay [2] (setting [8]), 97% (active); in assay [2] (at 50.0 µM) it was 89.5% (active). Also, the growth inhibition in assay [3] (setting [7]) was 100% (active); in assay [3] (setting [8]), 98% (active); in assay [3] (at 50.0 µM), 90.9% (active); in assay [4] (setting [7]) it was 100% (active); in assay [4] (setting [8]), 97% (active); in assay [4] (at 50.0 µM) it was 89.3% (active). Also, the growth inhibition is 99% (active) in assay [5] (setting [7]); 97% (active) in assay [5] (setting [8]); 88.1% (active) in assay [5] (at 50.0 µM); 100% (active) in assay [6] (setting [7]); 97% (active) in assay [6] (setting [8]).

For `[Au+].[Au+].[Au+].[c-]1nccn1Cc1ccccc1.[c-]1nccn1Cc1ccccc1.[c-]1nccn1Cc1ccccc1`, the growth inhibition in assay [1] (setting [7]) is 13%; in assay [1] (setting [8]) it was 97% (active); in assay [1] (at 50.0 µM), 76.6% (active); in assay [2] (setting [7]), 11%; in assay [2] (setting [8]), 98% (active); in assay [2] (at 50.0 µM) it was 88.2% (active). The growth inhibition in assay [3] (setting [7]) is 29%; in assay [3] (setting [8]) it was 97% (active); in assay [3] (at 50.0 µM) it was 88.9% (active); in assay [4] (setting [7]), 12%; in assay [4] (setting [8]), 97% (active); in assay [4] (at 50.0 µM), 88.8% (active). For the same compound, the growth inhibition in assay [5] (setting [7]) is 18%; in assay [5] (setting [8]), 98% (active); in assay [5] (at 50.0 µM) it was 84.3% (active); in assay [6] (setting [7]), 57%; in assay [6] (setting [8]), 96% (active); in assay [6] (at 50.0 µM), 90.9% (active).

In the case of `Cc1cc(OC(=O)N(CCCl)CCCl)c(C(C)C)cc1N=O`, the growth inhibition in assay [1] (setting [7]) was 19%; in assay [1] (setting [8]), 91% (active); in assay [1] (at 50.0 µM) it was 97.3% (active); in assay [2] (setting [7]) it was 20%; in assay [2] (setting [8]), 97% (active); in assay [2] (at 50.0 µM), 97.5% (active). For the same compound, the growth inhibition was 17% in assay [3] (setting [7]); 96% (active) in assay [3] (setting [8]); 78.5% (active) in assay [3] (at 50.0 µM); 10% in assay [4] (setting [7]); 92% (active) in assay [4] (setting [8]); 97.2% (active) in assay [4] (at 50.0 µM). Further, the growth inhibition in assay [5] (setting [7]) is 1%; in assay [5] (setting [8]) it was 94% (active); in assay [5] (at 50.0 µM), 18.8%; in assay [6] (setting [7]) it was 33%; in assay [6] (setting [8]), 97% (active); in assay [6] (at 50.0 µM) it was 97.7% (active).

Values taken from PubChem BioAssay (NCI).
